Where “and” joins values, the source holds several entries; their conditions need not be identical. Identical values can stand only once. Inconclusive results are not listed. For some of these results: Measured potencies and affinities stand elsewhere. Calls of active or inactive are those of the source. Unless noted, how the calls were made is not given here.
Tests used:
[1] = antimalarial activity against Dd2 strain (AID 2302;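 active means growth inhibition above 50% at the single 2 µM test dose, taken to imply half-maximal potency below 2 µM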;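 further: 0% = DMSO untreated growth and 100% = chloroquine plus artemisinin killed control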); conditions: P. falciparum Dd2 in RBCs, LDH growth readout, 72 h; at 2 µM; stronger effect = higher value
[2] = human hepatoma cell viability loss – ATP luminescence, cytotoxicity control for P. falciparum antimalarial project, primary screen (AID 2303;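 active means inhibition above 50%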;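 further: 0% = DMSO wells and 100% = digitonin-killed cells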); conditions: HepG2 viability, 24-48 h, at 10 µM, stronger effect = higher value
[3] = target: L-lactate dehydrogenase (Plasmodium falciparum (isolate CDC / Honduras)) (UniProt Q27743); test: PfLDH activity inhibition – cell lysate, 3D7 strain, counter-screen for P. falciparum growth inhibition project (AID 2304);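 further: 0% = vehicle and 100% = reference inhibitor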; conditions: P. falciparum 3D7 crude extract, LDH APAD/NBT absorbance; at 2 µM; stronger effect = higher value
[4] = inhibition of 3D7 malaria parasite growth – strain 3D7 (AID 2306);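 further: 0% = DMSO wells and 100% = chloroquine plus artemisinin control wells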; conditions: P. falciparum 3D7 erythrocytic growth, LDH absorbance, 72 h; at 2 µM; stronger effect = higher value
[5] = compounds altering circadian rhythm period length – cell-based, LOPAC library, luminescence reporter (AID 2774); conditions: circadian reporter cells, at 7 µM, actives lie on both sides;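 further: values are relative to mean of DMSO wells on each plate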
[6] = system: Hepatitis C virus NS3 helicase; test: blockers of NS3h binding to ssDNA – biochemical, fluorescence polarization, LOPAC1280 library, primary screen (AID 687035; in the data active means inhibition above about 37%); conditions: Purified HCV NS3 helicase, Cy5-dT15 ssDNA binding fluorescence polarization; stronger effect = higher value; concentration not given here
[7] = compounds altering Cy5-DNA-NS3h complex signal – biochemical, LOPAC1280, artefact control for HCV NS3 helicase inhibitor project (AID 687037); conditions: Cy5-DNA-NS3h complex fluorescence interference counterscreen
[8] = target: Calcium-dependent protein kinase 1 (Plasmodium falciparum (isolate 3D7)) (UniProt P62344); test: PfCDPK1 kinase inhibitors, biochemical, TCAMS library (AID 1159585; cut-off not given, nearly all actives have IC50 up to about 0.98 µM;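 further: inhibitors leave more ATP so luminescence rises with inhibition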); conditions: recombinant PfCDPK1, Kinase-Glo ATP depletion luminescence
[9] = target: Plasmodium falciparum protein kinase 6 (PK6, PF3D7_1337100) (UniProt Q8IDW1); test: PfPK6 kinase inhibitors, biochemical, TCAMS library (AID 1159586); conditions: recombinant PfPK6, Kinase-Glo ATP depletion luminescence
[10] = target: Protein kinase 7 (PK7), Plasmodium falciparum 3D7 (PF3D7_0213400) (UniProt Q7YTF7); test: inhibition of Plasmodium PK7 catalytic activity – biochemical, TCAMS antimalarial set, Kinase-Glo luminescence (AID 1159587); conditions: recombinant PfPK7, Kinase-Glo ATP depletion luminescence
[11] = target: Calcium-dependent protein kinase 4 (Plasmodium falciparum (isolate 3D7)) (UniProt Q8IBS5); test: PfCDPK4 kinase inhibitors, biochemical, TCAMS library (AID 1159588; cut-off not given, nearly all actives have IC50 up to about 0.91 µM); conditions: recombinant PfCDPK4, Kinase-Glo ATP depletion luminescence
[12] = system: Aerobactin synthetase IucA (Klebsiella pneumoniae); test: inhibition of K. pneumoniae IucA enzyme – biochemical, Tocris library, absorbance (AID 1345561); conditions: purified IucA enzyme assay, absorbance (OD) read-out; stronger effect = lower value;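 tested at 8 µM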;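 further: 100% = enzyme without compound and 0% = no enzyme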
[13] = viability loss in pontine glioma line – cell-based, SU-DIPG-XIII, MIPE4.0, CellTiter-Glo, qHTS, dose response (AID 1347061; cut-off not given, nearly all actives have AC50 up to about 37 µM;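 further: cells exposed to compound for 48 hours before readout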); conditions: CellTiter-Glo ATP luminescence
[14] = viability loss in pontine glioma line – cell-based, JHH-DIPG-1, MIPE4.0, CellTiter-Glo, qHTS, dose response (AID 1347062; cut-off not given, nearly all actives have AC50 up to about 27 µM;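 on AC50: cells exposed to compound for two days before readout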); conditions: JHH-DIPG-1 viability, CellTiter-Glo ATP luminescence
[15] = viability loss with induced miR-34 in A549 – imaging, A549 dox-inducible miR-34, nuclei and caspase counts, primary screen (AID 1347080;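 active means compounds whose cell count with miR-34 switched on is under 0.7 times the count with it off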); conditions: A549 miR-34 inducible, Hoechst nuclei count, 48 h
[16] = MELAS cybrid and Rieske KO viability enhancers – cell-based, MELAS cybrids, Rieske KO mouse fibroblasts, CellTiter-Glo, primary screen (AID 1508586;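 active means mean z-score across replicates of 1.96 or higher in either the MELAS or the Rieske mutant cell line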;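 further: z relative to plate mean and SD of compound and empty wells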); conditions: low glucose
[17] = galactose survival enhancers in mitochondrial complex I cybrids – cell-based, galactose medium, ATP luminescence, primary screen (AID 1645843;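 active means z-score of at least 1.8 in each of two replicates, scored against plate mean and spread of sample wells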;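 further: positive z means more ATP and so rescue of galactose-driven cybrid death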); conditions: complex I mutant cybrid cells, 72 h, stronger effect = higher value
[18] = P. berghei load reduction in hepatocytes – cell-based, HepG2, luciferase luminescence, HepG2 viability, primary screen (AID 624349; in the data active means parasite load remaining mostly below about 12%, no sharp cut-off; inactive means mostly above about 10%;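 further: 100% = mean of DMSO negative control wells on the same plate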); conditions: P. berghei liver stage in HepG2, luciferase luminescence, concentration not given here; parasite load remaining: stronger effect = lower value; viability: measured here: HepG2 viability without parasites
[19] = viability loss in pontine glioma line – cell-based, SU-DIPG-XVII, MIPE5.0, CellTiter-Glo, qHTS, dose response (AID 1347060; cut-off not given, nearly all actives have AC50 up to about 26 µM;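 further: cells exposed to compound for 48 hours before viability readout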); conditions: CellTiter-Glo ATP luminescence
[20] = viability loss in pontine glioma line – cell-based, SU-DIPG-IV, MIPE4.0, CellTiter-Glo, qHTS, dose response (AID 1347063; cut-off not given, nearly all actives have AC50 up to about 30 µM;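 further: compound exposure lasted 48 hours before the viability readout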); conditions: CellTiter-Glo ATP luminescence
[21] = viability loss in pontine glioma line – cell-based, SU-DIPG-XIII, MIPE5.0, CellTiter-Glo, qHTS, dose response (AID 1347064; cut-off not given, nearly all actives have AC50 up to about 23 µM;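 further: cells exposed to compound for 48 hours before the viability read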); conditions: CellTiter-Glo ATP luminescence
[22] = viability loss in pontine glioma line – cell-based, SU-DIPG-XXV, MIPE5.0, CellTiter-Glo, qHTS, dose response (AID 1347065; cut-off not given, nearly all actives have AC50 up to about 26 µM;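 further: cells exposed to compound for 48 hours before ATP readout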); conditions: CellTiter-Glo ATP luminescence
[23] = growth inhibition of DIPG cells – cell-based, MIPE4.0 library, CellTiter-Glo luminescence, qHTS (AID 1347066; cut-off not given, nearly all actives have AC50 up to about 30 µM;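 further: cells exposed to compound for 48 hours before readout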); conditions: SU-DIPG-VI viability, CellTiter-Glo ATP luminescence
[24] = JHH-DIPG-1 glioma cell viability, MIPE5.0 library, CellTiter-Glo luminescence, qHTS (AID 1347067; cut-off not given, nearly all actives have AC50 up to about 26 µM;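 further: cells exposed to compound for 48 hours before readout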); conditions: JHH-DIPG-1 glioma viability, CellTiter-Glo ATP luminescence
[25] = growth inhibition of DIPG cells – cell-based, MIPE5.0 library, qHTS (AID 1347068; cut-off not given, nearly all actives have IC50 up to about 30 µM;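 further: cells exposed to compound for 48 hours before viability readout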); conditions: SU-DIPG-XXV viability
[26] = stronger effect = lower value, cell number ratio, induced over uninduced
[27] = measured here: relative caspase fold change +Dox/-Dox
[28] = measured here: total cells with miR-34 induction, stronger effect = lower value
[29] = measured here: total cells without miR-34 induction
[30] = MELAS cybrid survival, CellTiter-Glo 48 h, stronger effect = higher value
[31] = Rieske KO mouse fibroblast survival, CellTiter-Glo 72 h

Protein kinase 7 (PK7), Plasmodium falciparum 3D7 (PF3D7_0213400), sequence (Q7YTF7 1-343): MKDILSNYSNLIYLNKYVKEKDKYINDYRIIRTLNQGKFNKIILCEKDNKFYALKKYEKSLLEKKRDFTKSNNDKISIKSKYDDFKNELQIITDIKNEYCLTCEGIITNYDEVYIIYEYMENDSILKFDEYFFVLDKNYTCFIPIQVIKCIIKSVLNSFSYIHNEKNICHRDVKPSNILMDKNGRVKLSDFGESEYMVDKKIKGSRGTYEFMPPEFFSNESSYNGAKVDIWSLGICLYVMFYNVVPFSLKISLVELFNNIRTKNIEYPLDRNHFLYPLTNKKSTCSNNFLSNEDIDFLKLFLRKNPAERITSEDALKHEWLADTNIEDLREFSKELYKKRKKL
L-lactate dehydrogenase (Plasmodium falciparum (isolate CDC / Honduras)), sequence (Q27743 whole entry, looked up): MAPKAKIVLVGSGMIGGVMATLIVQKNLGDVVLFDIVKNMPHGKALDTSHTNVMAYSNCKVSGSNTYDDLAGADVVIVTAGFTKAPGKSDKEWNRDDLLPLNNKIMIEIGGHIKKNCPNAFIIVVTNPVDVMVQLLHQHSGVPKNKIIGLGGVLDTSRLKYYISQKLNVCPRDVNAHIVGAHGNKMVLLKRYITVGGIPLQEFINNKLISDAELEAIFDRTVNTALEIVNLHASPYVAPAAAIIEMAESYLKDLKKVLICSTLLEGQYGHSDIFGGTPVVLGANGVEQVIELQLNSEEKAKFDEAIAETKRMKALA
Calcium-dependent protein kinase 4 (Plasmodium falciparum (isolate 3D7)), sequence (Q8IBS5 whole entry, looked up): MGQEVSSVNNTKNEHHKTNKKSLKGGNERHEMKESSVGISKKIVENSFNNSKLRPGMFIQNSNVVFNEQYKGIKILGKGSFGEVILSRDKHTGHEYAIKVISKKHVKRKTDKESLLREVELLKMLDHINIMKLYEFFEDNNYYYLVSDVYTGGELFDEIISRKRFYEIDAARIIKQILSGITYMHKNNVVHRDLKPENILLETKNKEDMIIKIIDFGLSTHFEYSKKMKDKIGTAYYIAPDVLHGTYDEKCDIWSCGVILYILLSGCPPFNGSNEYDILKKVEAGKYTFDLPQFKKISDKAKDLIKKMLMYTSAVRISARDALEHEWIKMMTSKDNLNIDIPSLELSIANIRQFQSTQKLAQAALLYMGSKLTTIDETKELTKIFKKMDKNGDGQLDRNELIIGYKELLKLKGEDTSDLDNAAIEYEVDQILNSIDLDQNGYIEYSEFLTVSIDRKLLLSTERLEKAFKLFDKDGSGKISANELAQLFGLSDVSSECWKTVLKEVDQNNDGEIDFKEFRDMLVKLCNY
Plasmodium falciparum protein kinase 6 (PK6, PF3D7_1337100), sequence (Q8IDW1 1-305): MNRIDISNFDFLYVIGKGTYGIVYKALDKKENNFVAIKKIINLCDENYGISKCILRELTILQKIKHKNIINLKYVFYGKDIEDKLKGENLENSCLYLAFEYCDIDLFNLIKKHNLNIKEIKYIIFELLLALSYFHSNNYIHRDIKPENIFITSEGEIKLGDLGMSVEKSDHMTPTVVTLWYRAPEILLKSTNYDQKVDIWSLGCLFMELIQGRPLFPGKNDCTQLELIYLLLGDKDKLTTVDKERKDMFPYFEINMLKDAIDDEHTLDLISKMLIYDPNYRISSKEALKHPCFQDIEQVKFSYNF
Calcium-dependent protein kinase 1 (Plasmodium falciparum (isolate 3D7)), sequence (P62344 whole entry, looked up): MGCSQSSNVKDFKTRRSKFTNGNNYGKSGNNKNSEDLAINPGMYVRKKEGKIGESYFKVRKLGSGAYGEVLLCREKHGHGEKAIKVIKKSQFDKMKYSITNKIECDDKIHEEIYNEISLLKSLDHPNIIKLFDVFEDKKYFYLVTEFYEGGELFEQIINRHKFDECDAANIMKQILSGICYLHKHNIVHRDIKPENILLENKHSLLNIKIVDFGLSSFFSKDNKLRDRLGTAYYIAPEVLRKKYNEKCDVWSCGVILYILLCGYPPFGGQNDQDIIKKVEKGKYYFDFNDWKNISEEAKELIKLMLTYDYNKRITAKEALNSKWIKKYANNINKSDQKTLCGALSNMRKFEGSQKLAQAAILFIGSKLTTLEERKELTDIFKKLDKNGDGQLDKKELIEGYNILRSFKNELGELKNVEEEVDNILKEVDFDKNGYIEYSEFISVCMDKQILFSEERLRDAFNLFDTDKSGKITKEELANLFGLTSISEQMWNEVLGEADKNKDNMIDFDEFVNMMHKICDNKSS

OC(CN1CCN(c2cccc(Cl)c2)CC1)C(c1ccccc1)c1ccccc1 (stereo unspecified)
0.565: z-score [16, 31]
active: growth inhibition [4] 85% | AC50 [13] 23.5 µM
9570 and 6630: cell count [15, 29]
0.676 and 0.73: fold change [15, 27]
inactive: growth inhibition [1] 4% | inhibition [2] -2% | inhibition [3] -2% | period change [5] -0.085 h | inhibition [6] -4% | fluorescence ratio (interference) [7] 0.9 | outcome [8] | outcome [9] | outcome [10] | outcome [11] | remaining activity [12] 112% | outcome [14] | fold change [15, 26] 0.897 and 1 | z-score [16, 30] -0.304 | z-score [17] -0.82
8580 and 6630: cell count [15, 28]

Cc1cccc2[nH]c(-c3ccc(-c4cccc(NC(=O)NCc5cccc(F)c5)c4)cc3)nc12
active: growth inhibition [4] 94%
inactive: growth inhibition [1] 5% | inhibition [2] 27% | inhibition [3] 6% | outcome [8] | outcome [9] | outcome [10] | outcome [11]

Cc1ccc(NC(=O)NCCCCCN2CCC(c3c[nH]c4ccccc34)CC2)cc1I
inactive: growth inhibition [1] 5% | inhibition [3] 6% | outcome [8] | outcome [9] | outcome [10] | outcome [11]
active: inhibition [2] 96% | growth inhibition [4] 94%

O=c1cc(N2CCCNCC2)c(Cl)nn1Cc1ccc(NS(=O)(=O)c2ccc(Oc3ccccc3)cc2)cc1
inactive: growth inhibition [1] -4% | inhibition [2] 0% | inhibition [3] -2% | outcome [8] | outcome [9] | outcome [10] | outcome [11]
active: growth inhibition [4] 98%

CCCCCCN1CCCN(Cc2ccc(C(=O)Nc3ccc(CC)cc3)cc2)CC1
inactive: inhibition [3] 2% | outcome [8] | outcome [9] | outcome [10] | outcome [11]
active: growth inhibition [1] 50% | inhibition [2] 53% | growth inhibition [4] 97%

O=C(Nc1cc(C(F)(F)F)cc(C(F)(F)F)c1)c1cc(Cl)ccc1O
1500 and 1040: cell count [15, 29]
51.5%: viability [18]
0.581 and 1.23: fold change [15, 27]
1480 and 1100: cell count [15, 28]
inactive: inhibition [3] 2% | parasite load remaining [18] 0.02% | outcome [8] | outcome [9] | outcome [10] | outcome [11] | remaining activity [12] 120% | fold change [15, 26] 0.989 and 1.06 | z-score [16, 30] 0.314 | z-score [17] -0.7
-0.453: z-score [16, 31]
active: growth inhibition [1] 98% | inhibition [2] 84% | growth inhibition [4] 90% | AC50 [19] 1.32 µM | AC50 [13] 0.59 µM | AC50 [14] 1.87 µM | AC50 [20] 1.48 µM | AC50 [21] 1.86 µM | AC50 [22] 1.32 µM | AC50 [23] 0.209 µM | AC50 [24] 1.48 µM | IC50 [25] 2.63 µM

NC1=NC(c2ccccc2)(c2ccccc2)C(=O)N1C1CCCCC1
inactive: inhibition [2] 13% | inhibition [3] 0% | outcome [8] | outcome [9] | outcome [10] | outcome [11]
active: growth inhibition [1] 87% | growth inhibition [4] 100%

CCCS(=O)(=O)N1CCC(CO)(Cc2ccccc2C(F)(F)F)CC1
inactive: inhibition [2] -1% | inhibition [3] -2% | outcome [8] | outcome [9] | outcome [10] | outcome [11]
active: growth inhibition [1] 57% | growth inhibition [4] 97%

CCCCCCNc1c2ccccc2nc2ccccc12
inactive: growth inhibition [1] 32% | inhibition [2] 24% | inhibition [3] -3% | outcome [8] | outcome [9] | outcome [10] | outcome [11]
active: growth inhibition [4] 97%

CCc1ccc(OCc2ccccc2C(=O)Nc2ccc3nc(C)cc(N)c3c2)cc1
1370 and 181: cell count [15, 28]
inactive: inhibition [3] 0% | outcome [8] | outcome [9] | outcome [10] | outcome [11] | remaining activity [12] 108% | fold change [15, 26] 0.988 and 0.896 | z-score [16, 30] -0.512 | z-score [17] -0.7
1.57 and 0.955: fold change [15, 27]
active: growth inhibition [1] 74% | inhibition [2] 98% | growth inhibition [4] 99% | AC50 [19] 9.34 µM | AC50 [13] 11.8 µM | AC50 [14] 3.32 µM | AC50 [20] 3.32 µM | AC50 [21] 7.42 µM | AC50 [22] 8.33 µM | AC50 [23] 8.33 µM | AC50 [24] 5.25 µM | IC50 [25] 9.34 µM
1390 and 202: cell count [15, 29]
0.826: z-score [16, 31]

COc1cc2c(Nc3ccc(NC(=O)c4ccccc4)cc3)ncnc2cc1OCCCN1CCOCC1
1900 and 3920: cell count [15, 29]
1 and 1.45: fold change [15, 27]
inactive: inhibition [2] 14% | inhibition [3] 5% | outcome [8] | outcome [9] | outcome [10] | outcome [11] | remaining activity [12] 94.5% | fold change [15, 26] 1.01 and 1.03 | z-score [16, 30] -0.661 | z-score [17] -0.64
active: growth inhibition [1] 93% | growth inhibition [4] 99% | AC50 [19] 4.68 µM | AC50 [14] 20.9 µM | AC50 [20] 18.7 µM | AC50 [22] 1.32 µM | AC50 [24] 20.9 µM | IC50 [25] 8.33 µM
0.628: z-score [16, 31]
1920 and 4040: cell count [15, 28]
